# Assay results taken from PubChem BioAssay (NCI).
# This is part of a sample that, as a whole, favours compounds with a hit. Of some 83,000 tested, about 20% had one in any assay.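 96-well plates, one dose, 48 hours. Percent growth reported; active if below 10.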 Unmarked numbers belong to inactive results. The source made the active and inactive calls.
# Key:
# Assay in all cases: NCI-60 one-dose screen, 48 h (100 = growth as untreated, 0 = no growth, -100 = all killed)
# Details in all cases: 10 µM unless noted
# [1] = test system: SK-MEL-2 melanoma
# [2] = test system: EKVX NSCLC
# [3] = test system: SN12C renal
# [4] = test system: UO-31 renal
# [5] = test system: TK-10 renal
# [6] = test system: ACHN renal
# [7] = test system: CAKI-1 renal
# [8] = test system: A498 renal
# [9] = test system: CCRF-CEM leukemia
# [10] = test system: MOLT-4 leukemia
SMILES,growth [1],growth [2],growth [3],growth [4],growth [5],growth [6],growth [7],growth [8],growth [9],growth [10]
O=C(Nc1ccccc1)Nc1ncnc2c1ncn2-c1ccc(Cl)cc1,107%,86.7%,63.1%,70.3%,58.9%,69.5%,93.9%,91%,94.2%,84.2%
Cc1sc2nc(NCCc3c[nH]c4ccc(Cl)cc34)[nH]c(=O)c2c1C,78.5%,41.7%,51.7%,18.6%,63.9%,42.9%,12%,69.4%,33.9%,38.7%
O=C1C(Cl)=C(NCCCCCCNC2=C(Cl)C(=O)c3ccccc3C2=O)C(=O)c2ccccc21,84.5%,91.9%,83.6%,83.9%,109%,104%,97.8%,72.9%,97.3%,82.4%
Nc1ncc(-c2ccc3ncnc(Nc4cccc(Cl)c4)c3c2)cn1,50.1%,1.79% (active),45.9%,26.2%,-14.8% (active),21.5%,25.6%,-9.82% (active),40.5%,21.7%
Cn1cc(-c2csc(-c3c[nH]c4ccccc34)n2)c2cnccc21,96.2%,7.91% (active),43.5%,-64.4% (active),55.4%,-4.48% (active),-1.8% (active),77.1%,-8.15% (active),-5.2% (active)
O=C(CSC(=S)n1cnnc1)NC(=O)c1ccccc1,106%,104%,103%,87.8%,101%,105%,104%,106%,99.2%,102%
CC1CCN(S(=O)(=O)c2ccc(S(=O)(=O)N3CCCC(c4nc5c(nnn5Cc5cccc(Cl)c5)c(=O)[nH]4)C3)cc2)CC1 (stereo not given),46.9%,69.1%,47.3%,43.1%,71.5%,71.7%,22.2%,38%,15.2%,19.2%
O=S(=O)(Nc1ccc(F)cc1F)c1ccc(-c2cnc(C3CC3)o2)cc1,36.7%,41.1%,42.9%,40%,67.2%,38.5%,25%,-3.02% (active),19.3%,28.3%
COc1ccc(Nc2ncc(Br)c(NCCCNC(=O)c3cccs3)n2)cc1,46.8%,55.6%,21.5%,-0.36% (active),24.3%,21.3%,16.2%,51.7%,16.3%,19.5%
COc1ccc2[nH]c(C(=O)N3CCN(C(=O)OCc4ccc5c(Cl)cc(Cl)c(O)c5n4)CC3)cc2c1,-77.2% (active),-76.6% (active),-83.8% (active),-100% (active),-99.2% (active),-100% (active),-95.6% (active),-13.8% (active),-9.25% (active),-6.74% (active)
O=C(CN1C(=O)NC2NC(=O)NC21)N/N=C/c1ccccc1[N+](=O)[O-] (stereo not given),114%,103%,105%,87.8%,116%,103%,90.1%,104%,107%,103%
O=c1[nH]c(Cc2nc3ccccc3s2)nc2cc(Br)ccc12,57.5%,87.5%,81.3%,37.3%,94.3%,35.9%,58.7%,95.7%,56.2%,59%
N=C(N)c1ccc(-c2ccc(-c3ccccc3)o2)cc1,-86.6% (active),-18.1% (active),-39.5% (active),-82.2% (active),-77.4% (active),-65.9% (active),-1.49% (active),-21.9% (active),-39.4% (active),-56.2% (active)
C=CCn1c(C)nc2ccc(Nc3nc(Nc4ccc5nc(C)n(CC=C)c5c4)c4ccccc4n3)cc21,-83.8% (active),2.58% (active),-74.9% (active),-91.4% (active),-88.5% (active),-80% (active),-24.1% (active),99.5%,-20.8% (active),-45.5% (active)
CCc1ccc(CCCC(=O)O)cc1,103%,96.3%,93.7%,92.1%,99.9%,101%,94%,95%,104%,98.8%
CCN1CCN(C(=O)[C@]23CCC(C)(C)C[C@@H]2C2=CC[C@@H]4[C@@]5(C)CCC(=O)C(C)(C)[C@@H]5CC[C@@]4(C)[C@]2(C)CC3)CC1,77.1%,63.3%,51.8%,34.1%,80.4%,65.7%,60%,-7.95% (active),37.5%,10.1%
COc1ccc(C(=O)c2cc3c(N)c(C(=O)Nc4ccc(C)cc4)sc3nc2C)cc1,56.1%,40.8%,37.2%,41.2%,61.3%,46.8%,28%,14%,15.7%,20.5%
CCC(C)N(CCNc1cc(OC)cc2cccnc12)CC(C)C (stereo not given),110%,95.5%,101%,67.2%,101%,85.6%,94.1%,92.8%,90.9%,87.4%
CCOc1ccc(NC(=O)CSc2oc(-c3ccccc3)nc2S(=O)(=O)c2ccc(C)cc2)cc1,96.6%,75.1%,85.2%,103%,82.4%,58.9%,83.9%,86.2%,84.8%,66.1%
O=C1/C(=C/c2ccccc2Br)COc2ccc(O)cc21,107%,96.6%,49.5%,58.8%,105%,74.6%,72.5%,113%,3.07% (active),27.2%
CCOC(=O)C/C(=N\Nc1cc(=O)[nH]c2ccc(Br)cc12)C(=O)OCC,103%,109%,100%,71.4%,126%,95.7%,83.1%,122%,-36.7% (active),-15.7% (active)
CC(=O)c1c(C)nc2ccccc2c1/C=C/c1ccc(F)cc1,93.3%,75.5%,93.3%,67.6%,91.8%,85.4%,75.7%,84.6%,82%,84.1%
OCCn1cc(-c2nc(-c3c[nH]c4ncccc34)cs2)c2ccccc21,98.6%,32%,80%,37.8%,82.5%,69.3%,73.7%,34.7%,84.8%,71.2%
Cc1ccc(-c2nc([P+](c3ccccc3)(c3ccccc3)c3ccccc3)c(S(=O)(=O)c3ccc(C)cc3)o2)cc1,22.1%,22.6%,3.91% (active),14.9%,2.83% (active),-13.4% (active),5.62% (active),-0.861% (active),-6.52% (active),-3.24% (active)
Cc1cc(N2CCN(CCNc3ccnc4cc(Cl)ccc34)CC2)nc(N2CCOCC2)n1,83.8%,65.4%,73%,43.7%,84.9%,77.3%,57.9%,45.2%,75.5%,47.6%
COC(=O)c1c(C)nc(C)c2c1C(=O)C(Br)=C(NCc1ccccc1)C2=O,27.2%,17%,8.24% (active),46.1%,86.6%,36.9%,51.8%,88.6%,25.5%,13.6%
Oc1c(Br)cc(Br)c2ccc(Cn3cc(-c4ccccc4C(F)(F)F)nn3)nc12,101%,95.5%,96.9%,78.7%,134%,61.8%,55%,106%,28.7%,6.89% (active)
